Assay results published in PubChem BioAssay (NCI).
The panel holds about 83,000 compounds, 20% with a hit somewhere; the sample as a whole holds those more often.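 Step 1: grow cells in 96-well plates. Step 2: add test compound at a single concentration. Step 3: incubate 48 h. Step 4: record percent growth.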 Values without a mark were called inactive. Activity calls are given as the source filed them. Rule for the calls: active = growth percent below 10; inactive = the rest.

Test system: SK-OV-3 ovarian
Assay: NCI-60 one-dose screen, 48 h (100 = growth as untreated, 0 = no growth, -100 = all killed)
Conditions: 10 µM unless noted

Going from `Cc1cc(N2CCOCC2)nc(N[C@@H]2CCC[C@H](Nc3ccnc4cc(Cl)ccc34)C2)n1` to `Cc1cc(N2CCN(c3ccnc4cc(Cl)ccc34)CC2)nc(N2CCOCC2)n1`, the growth rises from 64.4% to 88.3%.

First: COc1ccc(C2CC(c3ccc4ccccc4c3)=NN2/C=C2\SC(=S)N(NC(=O)Cc3ccccc3Nc3c(Cl)cccc3Cl)C2=O)cc1 (stereo not drawn)
Second: COc1ccc(C(=O)COc2ccc(/C=C3\COc4ccc(OC)cc4C3=O)cc2)cc1
The growth of the first is lower: 41.9% for the first, 105% for the second.

Compared with `CCC([N+](=O)[O-])S(=O)(=O)c1ccc(C)cc1` (stereo not drawn), `CCCCCCN(CCCCCC)C(=N)c1ccnc2ccccc12` is lower in growth: 108% for the first, 92.4% for the second.

First: COc1ccc(/C=C2\Oc3cc(OCCCCN4CCCC4)ccc3C2=O)cc1
Second: CN1CCN(c2nc(NCCCCNc3ccnc4cc(Cl)ccc34)c3ccccc3n2)CC1
The growth of the first is higher: 113% for the first, 104% for the second.

First: NC(=NCCCC1(c2ccccc2)CCCC1)Nc1ccc(Cl)cc1
Second: O=C(CCCCC(=O)N/N=C\c1ccccc1O)N/N=C\c1ccccc1O
The growth of the first is higher: 89% for the first, 40.3% for the second.

Compared with `COc1ccc(/C=C\c2cc(OC)c(OC)c(OC)c2)cc1OCC(=O)Nc1ccc2nc(C)sc2c1`, `CCOc1ccc(-n2nc(C(=O)Nc3ccccc3)nc2-c2cc(OC)c(OC)c(OC)c2)cc1` is lower in growth: 78.5% for the first, 51% for the second.

Going from `Cn1ncc2c(=O)nc3c(-c4ccccc4)n[nH]n3c21` to `O=c1nc2oc3ccc4ccccc4c3cc-2s1`, the growth falls from 103% to 28.5%.

First: O=C(Cc1ccc(/C=C/C(=O)c2ncc[nH]2)cc1)Nc1ccc(F)cc1
Second: COc1cccc(-c2nc(SCC(=O)Nc3ccc(C(=O)/C=C/c4ccc(OC)c(OC)c4)cc3)[nH]c(=O)c2C#N)c1
The growth of the first is lower: 52% for the first, 90.5% for the second.

First: COc1cc(-c2nn(C)nc2-c2cc3ccccc3s2)cc(OC)c1OC
Second: COc1cc(C(=O)Oc2ccccc2OC(=O)c2cc(OC)c(OC)c(OC)c2)cc(OC)c1OC
The growth of the first is lower: 21.2% for the first, 84.9% for the second.

First: Nc1n[nH]c2ccc([C@@H]3Nc4cc5c(cc4[C@H]4C6CCC(C6)[C@@H]34)C(=O)NC5)cc12 (stereo partly drawn)
Second: COc1cc(Nc2cc(C)nc(N3CCN(c4ccnc5cc(Cl)ccc45)CC3)n2)cc(OC)c1
The growth of the first is higher: 42.1% for the first, 15.4% for the second.

Going from `CCCn1c(=O)[nH]c(N)c([C@H]2c3ccccc3Oc3[nH]c(=O)n(CCC)c(=O)c32)c1=O` to `Cn1c(=O)[nH]c(=O)c2nc(CCC(=O)NCCC(=O)O)c(=O)[nH]c21`, the growth falls from 104% to 101%.

Compared with `O=C1/C(=C/c2ccccc2O)N=C2SCCCN12`, `O=Nc1c(O)c(Cl)cc2ccccc12` is lower in growth: 100% for the first, 81.4% for the second.

Compared with `CCNc1ncnc2c1cnn2C1CCCO1` (stereo not drawn), `Nc1ccc(-c2cc3c(Nc4ccc(Oc5cccc(C(F)(F)F)c5)c(Cl)c4)ncnc3s2)cc1` is lower in growth: 104% for the first, 83% for the second.

First: O=C(CN(C(=O)Cn1c(=O)n2nnnc2c2ccccc21)c1ccccc1C(F)(F)F)Nc1ccc(C(F)(F)F)cc1
Second: COc1ccc(CN2c3ccccc3Oc3ccccc32)cc1F
The growth of the first is higher: 103% for the first, 46.5% for the second.

In the case of `CC(=O)O[C@H]1[C@@H]2OC(=O)C(CSc3ccccc3)[C@@H]2C[C@H]2O[C@]2(C)CC/C=C(\C)CCC[C@@H]1C` (stereo partly drawn), the growth is reported as 103%.

For `C=C1c2nc3ccccc3n2C=C(c2cccc(Cl)c2)N1Cc1ccc(OC)cc1`, the growth was 5.13% (active).
In the case of `O=C(COc1ccc(-c2nc3cc(Cl)c(Cl)cc3[nH]2)cc1)N=Nc1c(O)[nH]c2ccccc12`, the growth is reported as 4.99% (active).

Test system: IGROV1 ovarian
Assay: as above
Conditions: 10 µM unless noted

Compared with `Cc1cc(N2CCOCC2)nc(N[C@@H]2CCC[C@H](Nc3ccnc4cc(Cl)ccc34)C2)n1`, `Cc1cc(N2CCN(c3ccnc4cc(Cl)ccc34)CC2)nc(N2CCOCC2)n1` is higher in growth: 26.4% for the first, 97.7% for the second.

First: COc1ccc(C2CC(c3ccc4ccccc4c3)=NN2/C=C2\SC(=S)N(NC(=O)Cc3ccccc3Nc3c(Cl)cccc3Cl)C2=O)cc1 (stereo not drawn)
Second: O=C(COc1ccc(-c2nc3cc(Cl)c(Cl)cc3[nH]2)cc1)N=Nc1c(O)[nH]c2ccccc12
The growth of the first is lower: 33.1% for the first, 33.2% for the second.

Going from `CCC([N+](=O)[O-])S(=O)(=O)c1ccc(C)cc1` (stereo not drawn) to `CCCCCCN(CCCCCC)C(=N)c1ccnc2ccccc12`, the growth falls from 103% to 65.9%.

Compared with `COc1ccc(/C=C2\Oc3cc(OCCCCN4CCCC4)ccc3C2=O)cc1`, `CN1CCN(c2nc(NCCCCNc3ccnc4cc(Cl)ccc34)c3ccccc3n2)CC1` is lower in growth: 81.2% for the first, 78.2% for the second.

Going from `NC(=NCCCC1(c2ccccc2)CCCC1)Nc1ccc(Cl)cc1` to `O=C(CCCCC(=O)N/N=C\c1ccccc1O)N/N=C\c1ccccc1O`, the growth falls from 38.9% to 27.2%.

First: COc1ccc(/C=C\c2cc(OC)c(OC)c(OC)c2)cc1OCC(=O)Nc1ccc2nc(C)sc2c1
Second: CCOc1ccc(-n2nc(C(=O)Nc3ccccc3)nc2-c2cc(OC)c(OC)c(OC)c2)cc1
The growth of the first is lower: 25.2% for the first, 55.1% for the second.

Compared with `COc1cc(C2CC(=O)c3ccccc3N2)cc(OC)c1OC` (stereo not drawn), `COc1cc(-c2nn(C)nc2-c2cc3ccccc3s2)cc(OC)c1OC` is lower in growth: 99% for the first, 39% for the second.

First: CC(C)CC1C(=O)N2CCC[C@H]2C2(O)O[C@](NC(=O)C3C=C4c5cccc6[nH]c(Br)c(c56)C[C@H]4N(C)C3)(C(C)C)C(=O)N12 (stereo partly drawn)
Second: COc1cccc(-c2nc(SCC(=O)Nc3ccc(C(=O)/C=C/c4ccc(OC)c(OC)c4)cc3)[nH]c(=O)c2C#N)c1
The growth of the first is lower: 59% for the first, 103% for the second.

Going from `O=C(Cc1ccc(/C=C/C(=O)c2ncc[nH]2)cc1)Nc1ccc(F)cc1` to `O=C(CN(C(=O)Cn1c(=O)n2nnnc2c2ccccc21)c1ccccc1C(F)(F)F)Nc1ccc(C(F)(F)F)cc1`, the growth rises from 39% to 88.1%.

Going from `Nc1n[nH]c2ccc([C@@H]3Nc4cc5c(cc4[C@H]4C6CCC(C6)[C@@H]34)C(=O)NC5)cc12` (stereo partly drawn) to `O=C1CC[C@H](c2ccc(O)c3c2C(=O)[C@@H]2O[C@@H]2C3=O)c2cccc(O)c21`, the growth rises from 12.6% to 90%.

First: CCCn1c(=O)[nH]c(N)c([C@H]2c3ccccc3Oc3[nH]c(=O)n(CCC)c(=O)c32)c1=O
Second: Cn1c(=O)[nH]c(=O)c2nc(CCC(=O)NCCC(=O)O)c(=O)[nH]c21
The growth of the first is lower: 89% for the first, 98.6% for the second.

First: Cc1cn2c(/C=C3/C(=O)Nc4c3ccc3ccccc43)c(C(F)(F)F)nc2s1
Second: O=c1nc2oc3ccc4ccccc4c3cc-2s1
The growth of the first is higher: 42.1% for the first, 37.2% for the second.

Going from `COc1cc(C(=O)Oc2ccccc2OC(=O)c2cc(OC)c(OC)c(OC)c2)cc(OC)c1OC` to `COc1ccc(CN2c3ccccc3Oc3ccccc32)cc1F`, the growth falls from 101% to 52.1%.

Compared with `O=C1/C(=C/c2ccccc2O)N=C2SCCCN12`, `O=Nc1c(O)c(Cl)cc2ccccc12` is lower in growth: 91.3% for the first, 59.1% for the second.

First: CN(CCCCCl)P(=O)(OCc1ccc([N+](=O)[O-])o1)C(F)(F)c1ccc(CC(=O)NC[C@@H](O)/C=C\[C@@H](O)[C@H](CO)Cc2ccccc2)cc1 (stereo partly drawn)
Second: Nc1ccc(-c2cc3c(Nc4ccc(Oc5cccc(C(F)(F)F)c5)c(Cl)c4)ncnc3s2)cc1
The growth of the first is higher: 99.4% for the first, 59.9% for the second.

With `CC(C)(C)CC(C)(C)c1ccc(OCCOCC[N+](C)(C)Cc2ccccc2)cc1` the growth was -45.9% (active).
With `COc1cc(Nc2cc(C)nc(N3CCN(c4ccnc5cc(Cl)ccc45)CC3)n2)cc(OC)c1` the growth was -22.9% (active).
